# Values joined by “and” are separate entries in the source; they are usually repeats but may differ in a detail not shown here. Equal values may be shown once.
# Legend:
# [1] = target: Serine/threonine-protein kinase MARK2 (Homo sapiens) (UniProt Q7KZI7); conditions: at 1 µM
# [2] = target: PAS domain-containing serine/threonine-protein kinase (Homo sapiens) (UniProt Q96RG2); conditions: at 0.1 µM
# [3] = target: PAS domain-containing serine/threonine-protein kinase (Homo sapiens) (UniProt Q96RG2); conditions: at 1 µM
# [4] = target: Phosphorylase b kinase gamma catalytic chain, skeletal muscle/heart isoform (Homo sapiens) (UniProt Q16816); conditions: at 0.1 µM
# [5] = target: Phosphorylase b kinase gamma catalytic chain, skeletal muscle/heart isoform (Homo sapiens) (UniProt Q16816); conditions: at 1 µM
# [6] = target: T1, Phosphorylase b kinase gamma catalytic chain, liver/testis isoform (Homo sapiens) (UniProt P15735); conditions: at 0.1 µM
# T1 sequence (whole entry): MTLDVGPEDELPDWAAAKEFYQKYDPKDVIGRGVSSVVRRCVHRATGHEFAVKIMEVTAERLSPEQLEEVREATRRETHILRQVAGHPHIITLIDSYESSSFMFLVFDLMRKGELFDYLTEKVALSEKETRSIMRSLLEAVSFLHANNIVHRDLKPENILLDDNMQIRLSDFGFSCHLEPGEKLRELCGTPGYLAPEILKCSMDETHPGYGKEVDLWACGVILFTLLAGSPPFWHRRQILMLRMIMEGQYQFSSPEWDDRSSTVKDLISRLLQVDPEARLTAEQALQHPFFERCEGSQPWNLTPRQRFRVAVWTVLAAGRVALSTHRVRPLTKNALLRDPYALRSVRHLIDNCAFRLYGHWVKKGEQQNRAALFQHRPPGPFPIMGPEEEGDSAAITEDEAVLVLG
# [7] = target: T1, Phosphorylase b kinase gamma catalytic chain, liver/testis isoform (Homo sapiens); conditions: at 1 µM
# [8] = target: Serine/threonine-protein kinase pim-1 (Homo sapiens) (UniProt P11309); conditions: at 0.1 µM
# Serine/threonine-protein kinase pim-1 (Homo sapiens), sequence (P11309 whole entry, looked up): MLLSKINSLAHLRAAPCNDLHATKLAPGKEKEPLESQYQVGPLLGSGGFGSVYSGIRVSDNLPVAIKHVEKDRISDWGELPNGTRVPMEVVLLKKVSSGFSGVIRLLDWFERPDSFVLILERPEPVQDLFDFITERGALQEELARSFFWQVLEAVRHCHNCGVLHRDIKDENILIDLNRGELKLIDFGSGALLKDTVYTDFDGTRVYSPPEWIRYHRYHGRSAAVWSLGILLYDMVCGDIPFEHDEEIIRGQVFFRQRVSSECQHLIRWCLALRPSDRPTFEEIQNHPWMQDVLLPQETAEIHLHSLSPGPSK
# [9] = target: Serine/threonine-protein kinase pim-1 (Homo sapiens) (UniProt P11309); conditions: at 1 µM
# [10] = target: Serine/threonine-protein kinase pim-2 (Homo sapiens) (UniProt Q9P1W9); conditions: at 0.1 µM
# Serine/threonine-protein kinase pim-2 (Homo sapiens), sequence (Q9P1W9 whole entry, looked up): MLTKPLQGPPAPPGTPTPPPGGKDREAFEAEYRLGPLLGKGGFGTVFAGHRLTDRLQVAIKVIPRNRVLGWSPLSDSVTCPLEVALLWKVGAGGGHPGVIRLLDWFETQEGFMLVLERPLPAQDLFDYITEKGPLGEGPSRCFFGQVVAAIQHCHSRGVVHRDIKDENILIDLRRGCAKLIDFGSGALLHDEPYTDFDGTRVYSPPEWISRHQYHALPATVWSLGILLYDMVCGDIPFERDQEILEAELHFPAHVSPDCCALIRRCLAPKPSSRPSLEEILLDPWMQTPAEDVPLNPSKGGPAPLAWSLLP
# [11] = target: Serine/threonine-protein kinase pim-2 (Homo sapiens) (UniProt Q9P1W9); conditions: at 1 µM
# [12] = target: Serine/threonine-protein kinase pim-3 (Homo sapiens) (UniProt Q86V86); conditions: at 0.1 µM
# [13] = target: Serine/threonine-protein kinase pim-3 (Homo sapiens) (UniProt Q86V86); conditions: at 1 µM
# [14] = target: T2, MAP kinase-activated protein kinase 5 (Homo sapiens) (UniProt Q8IW41); conditions: at 0.1 µM
# T2 sequence (whole entry): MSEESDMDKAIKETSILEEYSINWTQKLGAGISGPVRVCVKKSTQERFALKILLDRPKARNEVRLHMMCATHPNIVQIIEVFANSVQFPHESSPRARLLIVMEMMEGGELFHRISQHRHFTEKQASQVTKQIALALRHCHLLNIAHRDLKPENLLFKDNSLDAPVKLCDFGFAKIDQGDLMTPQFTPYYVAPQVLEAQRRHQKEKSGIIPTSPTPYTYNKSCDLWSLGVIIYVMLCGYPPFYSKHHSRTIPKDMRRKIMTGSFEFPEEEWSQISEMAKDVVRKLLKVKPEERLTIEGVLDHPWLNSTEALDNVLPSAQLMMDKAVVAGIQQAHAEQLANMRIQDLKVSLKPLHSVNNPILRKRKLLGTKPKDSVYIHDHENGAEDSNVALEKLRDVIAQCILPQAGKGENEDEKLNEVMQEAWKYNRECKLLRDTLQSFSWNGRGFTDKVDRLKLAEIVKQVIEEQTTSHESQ
# [15] = target: T2, MAP kinase-activated protein kinase 5 (Homo sapiens); conditions: at 1 µM
# [16] = target: Serine/threonine-protein kinase SIK1 (Homo sapiens) (UniProt P57059); conditions: at 0.1 µM
# Serine/threonine-protein kinase SIK1 (Homo sapiens), sequence (P57059 whole entry): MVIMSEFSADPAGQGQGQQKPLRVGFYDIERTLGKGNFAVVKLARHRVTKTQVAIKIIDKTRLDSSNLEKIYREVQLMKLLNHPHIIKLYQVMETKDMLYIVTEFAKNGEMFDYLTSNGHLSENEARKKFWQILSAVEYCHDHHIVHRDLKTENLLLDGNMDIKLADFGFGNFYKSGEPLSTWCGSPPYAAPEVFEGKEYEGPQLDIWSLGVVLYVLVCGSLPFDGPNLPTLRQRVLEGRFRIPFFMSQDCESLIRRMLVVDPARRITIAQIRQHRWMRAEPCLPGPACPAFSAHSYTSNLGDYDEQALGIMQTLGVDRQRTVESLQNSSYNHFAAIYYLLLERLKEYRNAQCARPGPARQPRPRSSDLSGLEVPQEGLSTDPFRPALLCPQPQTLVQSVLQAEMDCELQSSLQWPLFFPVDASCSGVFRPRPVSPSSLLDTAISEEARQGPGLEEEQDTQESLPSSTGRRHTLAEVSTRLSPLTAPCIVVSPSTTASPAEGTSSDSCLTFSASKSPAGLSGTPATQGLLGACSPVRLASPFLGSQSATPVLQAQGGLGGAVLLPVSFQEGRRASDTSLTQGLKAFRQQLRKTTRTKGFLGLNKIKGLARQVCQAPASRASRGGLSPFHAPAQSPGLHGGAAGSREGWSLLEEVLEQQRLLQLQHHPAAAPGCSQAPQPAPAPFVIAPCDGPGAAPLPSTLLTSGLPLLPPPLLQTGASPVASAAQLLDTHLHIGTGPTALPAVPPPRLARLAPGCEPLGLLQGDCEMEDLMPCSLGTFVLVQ
# [17] = target: Serine/threonine-protein kinase SIK1 (Homo sapiens) (UniProt P57059); conditions: at 1 µM
# [18] = target: Serine/threonine-protein kinase SIK2 (Homo sapiens) (UniProt Q9H0K1); conditions: at 0.1 µM
# Serine/threonine-protein kinase SIK2 (Homo sapiens), sequence (Q9H0K1 whole entry, looked up): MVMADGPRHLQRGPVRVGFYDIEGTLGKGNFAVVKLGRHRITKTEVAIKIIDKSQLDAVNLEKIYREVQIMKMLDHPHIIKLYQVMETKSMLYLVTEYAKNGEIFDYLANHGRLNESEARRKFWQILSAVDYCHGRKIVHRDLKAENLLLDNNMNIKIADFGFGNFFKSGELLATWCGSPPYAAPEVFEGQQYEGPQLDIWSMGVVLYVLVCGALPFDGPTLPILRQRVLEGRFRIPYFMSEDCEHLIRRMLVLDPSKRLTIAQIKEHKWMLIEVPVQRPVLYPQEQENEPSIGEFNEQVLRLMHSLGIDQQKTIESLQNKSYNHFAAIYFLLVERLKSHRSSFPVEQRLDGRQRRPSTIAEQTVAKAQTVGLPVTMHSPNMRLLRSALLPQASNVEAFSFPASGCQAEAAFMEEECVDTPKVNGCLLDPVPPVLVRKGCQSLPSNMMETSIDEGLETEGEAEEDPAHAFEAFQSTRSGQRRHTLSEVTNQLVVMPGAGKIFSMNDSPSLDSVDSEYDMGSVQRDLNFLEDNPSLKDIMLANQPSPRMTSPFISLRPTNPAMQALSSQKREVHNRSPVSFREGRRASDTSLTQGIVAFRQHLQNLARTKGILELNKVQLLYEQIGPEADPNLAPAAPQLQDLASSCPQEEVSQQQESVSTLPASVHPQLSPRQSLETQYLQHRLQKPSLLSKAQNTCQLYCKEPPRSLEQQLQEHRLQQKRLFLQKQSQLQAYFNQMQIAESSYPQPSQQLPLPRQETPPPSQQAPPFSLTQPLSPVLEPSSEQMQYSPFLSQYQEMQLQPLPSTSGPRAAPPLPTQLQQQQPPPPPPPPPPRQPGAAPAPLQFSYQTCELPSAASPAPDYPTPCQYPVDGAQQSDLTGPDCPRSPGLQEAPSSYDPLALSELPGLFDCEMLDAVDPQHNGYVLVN
# [19] = target: Serine/threonine-protein kinase SIK2 (Homo sapiens) (UniProt Q9H0K1); conditions: at 1 µM
# [20] = target: T3, Serine/threonine-protein kinase TBK1 (Homo sapiens) (UniProt Q9UHD2); conditions: at 0.1 µM;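 also: values are the mean TBK1 inhibition, taken from the GSK PKIS screening data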
# T3 sequence (whole entry): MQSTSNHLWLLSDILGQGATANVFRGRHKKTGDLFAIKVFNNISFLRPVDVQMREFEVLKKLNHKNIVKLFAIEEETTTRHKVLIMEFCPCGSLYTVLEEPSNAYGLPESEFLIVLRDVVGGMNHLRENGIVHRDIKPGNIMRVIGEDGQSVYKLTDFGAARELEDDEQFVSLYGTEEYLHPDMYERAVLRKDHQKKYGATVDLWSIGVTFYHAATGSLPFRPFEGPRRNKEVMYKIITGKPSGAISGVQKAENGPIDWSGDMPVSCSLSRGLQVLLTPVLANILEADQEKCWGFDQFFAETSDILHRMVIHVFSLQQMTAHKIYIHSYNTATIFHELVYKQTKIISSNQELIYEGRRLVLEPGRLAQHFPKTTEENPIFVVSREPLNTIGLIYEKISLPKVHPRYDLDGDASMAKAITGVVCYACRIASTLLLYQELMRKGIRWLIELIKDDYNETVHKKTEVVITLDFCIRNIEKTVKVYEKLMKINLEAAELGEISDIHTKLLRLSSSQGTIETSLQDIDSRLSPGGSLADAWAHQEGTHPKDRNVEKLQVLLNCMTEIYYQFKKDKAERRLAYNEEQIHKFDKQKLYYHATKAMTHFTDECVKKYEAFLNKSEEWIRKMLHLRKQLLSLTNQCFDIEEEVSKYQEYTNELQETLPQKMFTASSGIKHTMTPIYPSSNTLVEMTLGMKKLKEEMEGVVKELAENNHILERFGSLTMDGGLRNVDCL
# PAS domain-containing serine/threonine-protein kinase (Homo sapiens), sequence (Q96RG2 whole entry, the tested form may be a part, canonical isoform): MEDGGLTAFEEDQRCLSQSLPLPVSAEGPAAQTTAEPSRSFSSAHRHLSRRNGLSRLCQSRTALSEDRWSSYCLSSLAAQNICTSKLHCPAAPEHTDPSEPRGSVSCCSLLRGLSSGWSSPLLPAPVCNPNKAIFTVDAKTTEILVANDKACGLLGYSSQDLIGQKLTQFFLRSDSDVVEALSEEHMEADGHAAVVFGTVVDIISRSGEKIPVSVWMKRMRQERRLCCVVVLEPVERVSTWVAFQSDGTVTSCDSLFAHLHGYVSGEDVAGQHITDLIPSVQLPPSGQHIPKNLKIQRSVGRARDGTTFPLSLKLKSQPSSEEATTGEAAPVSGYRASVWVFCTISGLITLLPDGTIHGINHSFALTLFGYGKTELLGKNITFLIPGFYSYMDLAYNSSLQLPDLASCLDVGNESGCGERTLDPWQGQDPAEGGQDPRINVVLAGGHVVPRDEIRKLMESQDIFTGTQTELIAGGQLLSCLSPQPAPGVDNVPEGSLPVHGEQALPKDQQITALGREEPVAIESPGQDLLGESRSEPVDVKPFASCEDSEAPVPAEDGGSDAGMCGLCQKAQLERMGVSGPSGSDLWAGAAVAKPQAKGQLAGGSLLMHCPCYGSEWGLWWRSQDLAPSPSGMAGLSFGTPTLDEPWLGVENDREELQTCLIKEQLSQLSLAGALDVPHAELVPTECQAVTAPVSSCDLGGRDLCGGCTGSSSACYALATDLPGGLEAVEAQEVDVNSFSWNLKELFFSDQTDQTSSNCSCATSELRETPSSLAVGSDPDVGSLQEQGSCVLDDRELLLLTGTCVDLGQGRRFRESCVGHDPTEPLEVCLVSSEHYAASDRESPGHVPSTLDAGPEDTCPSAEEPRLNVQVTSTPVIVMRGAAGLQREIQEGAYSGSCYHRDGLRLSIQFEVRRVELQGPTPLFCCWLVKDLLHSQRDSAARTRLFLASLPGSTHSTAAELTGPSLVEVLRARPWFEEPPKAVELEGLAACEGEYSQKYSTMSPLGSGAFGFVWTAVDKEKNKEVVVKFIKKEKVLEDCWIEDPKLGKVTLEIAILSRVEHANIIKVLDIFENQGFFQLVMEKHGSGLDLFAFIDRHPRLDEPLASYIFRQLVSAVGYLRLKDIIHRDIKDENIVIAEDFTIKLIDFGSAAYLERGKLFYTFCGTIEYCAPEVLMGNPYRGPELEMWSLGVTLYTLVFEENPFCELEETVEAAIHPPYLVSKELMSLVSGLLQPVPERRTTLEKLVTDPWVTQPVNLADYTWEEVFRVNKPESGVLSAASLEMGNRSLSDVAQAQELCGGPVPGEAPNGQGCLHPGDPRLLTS
# Serine/threonine-protein kinase MARK2 (Homo sapiens), sequence (Q7KZI7 whole entry, the tested form may be a part): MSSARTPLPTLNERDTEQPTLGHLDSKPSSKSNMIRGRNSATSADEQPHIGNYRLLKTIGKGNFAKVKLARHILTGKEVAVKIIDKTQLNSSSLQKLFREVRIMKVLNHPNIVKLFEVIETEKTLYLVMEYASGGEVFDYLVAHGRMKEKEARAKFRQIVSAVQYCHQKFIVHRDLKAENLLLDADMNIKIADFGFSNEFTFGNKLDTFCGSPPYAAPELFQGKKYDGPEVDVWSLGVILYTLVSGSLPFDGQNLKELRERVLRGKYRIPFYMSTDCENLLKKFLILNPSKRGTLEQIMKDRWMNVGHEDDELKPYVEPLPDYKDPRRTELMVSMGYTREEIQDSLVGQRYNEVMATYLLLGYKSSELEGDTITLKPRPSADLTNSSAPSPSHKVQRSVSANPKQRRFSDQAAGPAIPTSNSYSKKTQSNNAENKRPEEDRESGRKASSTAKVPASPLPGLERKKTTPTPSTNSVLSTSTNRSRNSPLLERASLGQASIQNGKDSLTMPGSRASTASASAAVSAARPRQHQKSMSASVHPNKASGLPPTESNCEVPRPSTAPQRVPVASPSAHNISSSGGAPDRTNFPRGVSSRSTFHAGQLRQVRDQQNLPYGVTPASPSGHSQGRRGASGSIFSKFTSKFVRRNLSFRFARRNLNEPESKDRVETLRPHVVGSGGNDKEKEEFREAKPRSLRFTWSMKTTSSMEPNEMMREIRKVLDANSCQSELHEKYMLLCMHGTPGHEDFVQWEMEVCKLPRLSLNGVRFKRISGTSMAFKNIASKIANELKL
SMILES,inhibition [1],inhibition [2],inhibition [3],inhibition [4],inhibition [5],inhibition [6],inhibition [7],inhibition [8],inhibition [9],inhibition [10],inhibition [11],inhibition [12],inhibition [13],inhibition [14],inhibition [15],inhibition [16],inhibition [17],inhibition [18],inhibition [19],inhibition [20]
O=C(Nc1n[nH]c2nnc(-c3cccnc3)cc12)C1CC1,1.5%,1.31%,0.02%,0.1%,-0.03%,-1.23%,-1.9%,26.1%,74.5%,4.25%,28.7%,26.8%,69.7%,0.13%,-0.19%,1.74%,5.12%,1.86%,-1.67%,0.25%
Cc1cc(O)cc(C)c1/C=C/c1cncc(C(N)=O)c1,1.96%,0.45%,-0.18%,3.36%,2.58%,2.43%,0.42%,0.11%,0.65%,0.8%,0.5%,-0.22%,-1.42%,0.25%,-0.19%,48.9%,89%,6.79%,37.5%,2.21%
c1cnn2ncc(-c3ccnc(NCCCN4CCOCC4)n3)c2c1,-1.01%,-1.6%,-2.98%,4.51%,4.16%,4.4%,2.46%,-0.24%,1.23%,-0.27%,-1.06%,-0.56%,-0.85%,1.09%,1.07%,3.47%,6.56%,3.35%,2.87%,0.82%
Nc1nccc(-c2c(-c3ccc(F)cc3)ncn2C2CCNCC2)n1,1.75% and 0.35%,-0.64% and -0.39%,-0.63% and -0.93%,-0.27% and 1.11%,2.04% and 1.58%,-6.47% and 0.35%,-6.27% and -1.71%,0.29% and -0.7%,7.06% and -0.6%,-0.19% and 0.2%,1.8% and 0.96%,0.82% and 0.07%,11% and 0.53%,-1.67% and 0.07%,-1.48% and 0.35%,-9% and 6.76%,-2.37% and 5.84%,-0.69% and 8.02%,37.4% and 47.1%,-1.45% and -0.58%
O=C(O[C@H]1CN[C@H](C#Cc2cc3ncnc(Nc4ccc5c(ccn5Cc5cc(F)ccc5F)c4)c3s2)C1)N1CCOCC1,-0.27%,0.1%,-1.39%,3.09%,4.72%,4.96%,2.49%,0.84%,0.83%,0.44%,0.17%,-1.4%,-2.6%,1.04%,0.93%,5.35%,7.23%,2.92%,7.13%,2.75%
Fc1cccc(COc2ccc(Nc3ncncc3C#Cc3ccccc3)cc2Cl)c1,1.05%,0.76%,1.64%,3.8%,5.87%,5.59%,8.15%,0.46%,1.07%,0.52%,1.48%,-0.8%,3.6%,2.08%,4.3%,3.74%,5.31%,9.03%,6.72%,5.15%
CNC(=O)c1sc(-n2cnc3cc(OC)c(OC)cc32)cc1OCc1ccccc1C(F)(F)F,1.67%,0.35%,0.79%,4.21%,3.69%,5.8%,5.01%,-0.73%,-0.07%,0.37%,0.56%,-0.77%,-0.33%,1.17%,1.03%,5.73%,11.3%,7.24%,8.75%,1.68%
CS(=O)(=O)CCNCc1ccc(-c2ccc3ncnc(Nc4ccc(OCc5cccc(C(F)(F)F)c5)cc4)c3c2)o1,5.07%,-1.03%,-1.02%,2.44%,4.94%,5.95%,4.97%,1.96%,3.18%,-0.68%,-0.48%,1.17%,4.36%,1.34%,1.44%,1.69%,7.19%,6.4%,8%,3.15%
Fc1ccc(Nc2nccc(-c3c(-c4ccc(C(F)(F)F)cc4)nn4ncccc34)n2)cc1F,2.64%,0.46%,-1.14%,-0.56%,1.84%,3.81%,0.35%,1.07%,0.89%,0.92%,5.02%,-0.88%,-1%,0.6%,-0.23%,5.43%,3.1%,3.76%,2.08%,-0.07%
COc1ccc(-c2nn3ncccc3c2-c2ccnc(Nc3ccc(F)c(F)c3)n2)cc1,0.59%,1.16%,1.41%,8.48%,10.2%,4.94%,9.5%,0.43%,0.69%,1.57%,4.2%,4.52%,6.05%,1.6%,4.42%,1.5%,8.64%,8.32%,7.08%,-2.71%
Cc1ccc(-c2cc3c(NC(=O)C4CC4)ncnc3o2)cc1,3.45%,0.53%,0.26%,3.62%,9.89%,4.46%,1.83%,0.73%,1.91%,0.35%,1.12%,-0.12%,4.13%,0.83%,0.27%,6.5%,7.93%,-1.22%,3.33%,3.64%
Nc1nonc1-c1nc2cnccc2n1C1CC1,17.9% and 14.9%,0.62% and -0.65%,1.08% and 0.92%,5% and 3.93%,7.51% and 3.48%,4.1% and 2.66%,1.15% and 2.16%,12.4% and 13.8%,56.3% and 59.1%,1.57% and -2.36%,11.3% and 9.18%,3.94% and 4.22%,30.6% and 32.5%,0.67% and 1.06%,-0.55% and 4.15%,6.64% and 2.66%,8.35% and 5.12%,0.75% and 5.71%,5.93% and 2.36%,7.96% and 1.98%
COc1cccc(Nc2nccc(-c3cnn4ncccc34)n2)c1,21.4%,-0.19%,-1.63%,2.67%,27.6%,4.4%,18.8%,0.85%,6.56%,0.37%,2.39%,2.39%,17.6%,0.42%,3.44%,6.56%,20.8%,4.86%,13.6%,4.06%

# Reference: ChEMBL document CHEMBL1961873, “Compounds: GSK PKIS; Assays: Nanosyn kinase panel” (2012)
